Data as given in the supplement of paper PMC11732987, “Enantioselective OTUD7B fragment discovery through chemoproteomics screening and high-throughput optimisation” (Communications Chemistry, 2025).

Legend:
Assay in all cases: log2 ratio of Biotin-Ahx-Ub-VS probe labelling (fragment/DMSO); higher = less target engagement (more negative = stronger competition), active = hit call of the paper (q ≤ 0.05, log2 ratio ≤ -1)
Conditions in all cases: compound concentration: 200 uM; treatment time: 3 h
USP42 = molecular target: T1, USP42 (UniProt Q9H9J4)
T1 sequence (whole entry): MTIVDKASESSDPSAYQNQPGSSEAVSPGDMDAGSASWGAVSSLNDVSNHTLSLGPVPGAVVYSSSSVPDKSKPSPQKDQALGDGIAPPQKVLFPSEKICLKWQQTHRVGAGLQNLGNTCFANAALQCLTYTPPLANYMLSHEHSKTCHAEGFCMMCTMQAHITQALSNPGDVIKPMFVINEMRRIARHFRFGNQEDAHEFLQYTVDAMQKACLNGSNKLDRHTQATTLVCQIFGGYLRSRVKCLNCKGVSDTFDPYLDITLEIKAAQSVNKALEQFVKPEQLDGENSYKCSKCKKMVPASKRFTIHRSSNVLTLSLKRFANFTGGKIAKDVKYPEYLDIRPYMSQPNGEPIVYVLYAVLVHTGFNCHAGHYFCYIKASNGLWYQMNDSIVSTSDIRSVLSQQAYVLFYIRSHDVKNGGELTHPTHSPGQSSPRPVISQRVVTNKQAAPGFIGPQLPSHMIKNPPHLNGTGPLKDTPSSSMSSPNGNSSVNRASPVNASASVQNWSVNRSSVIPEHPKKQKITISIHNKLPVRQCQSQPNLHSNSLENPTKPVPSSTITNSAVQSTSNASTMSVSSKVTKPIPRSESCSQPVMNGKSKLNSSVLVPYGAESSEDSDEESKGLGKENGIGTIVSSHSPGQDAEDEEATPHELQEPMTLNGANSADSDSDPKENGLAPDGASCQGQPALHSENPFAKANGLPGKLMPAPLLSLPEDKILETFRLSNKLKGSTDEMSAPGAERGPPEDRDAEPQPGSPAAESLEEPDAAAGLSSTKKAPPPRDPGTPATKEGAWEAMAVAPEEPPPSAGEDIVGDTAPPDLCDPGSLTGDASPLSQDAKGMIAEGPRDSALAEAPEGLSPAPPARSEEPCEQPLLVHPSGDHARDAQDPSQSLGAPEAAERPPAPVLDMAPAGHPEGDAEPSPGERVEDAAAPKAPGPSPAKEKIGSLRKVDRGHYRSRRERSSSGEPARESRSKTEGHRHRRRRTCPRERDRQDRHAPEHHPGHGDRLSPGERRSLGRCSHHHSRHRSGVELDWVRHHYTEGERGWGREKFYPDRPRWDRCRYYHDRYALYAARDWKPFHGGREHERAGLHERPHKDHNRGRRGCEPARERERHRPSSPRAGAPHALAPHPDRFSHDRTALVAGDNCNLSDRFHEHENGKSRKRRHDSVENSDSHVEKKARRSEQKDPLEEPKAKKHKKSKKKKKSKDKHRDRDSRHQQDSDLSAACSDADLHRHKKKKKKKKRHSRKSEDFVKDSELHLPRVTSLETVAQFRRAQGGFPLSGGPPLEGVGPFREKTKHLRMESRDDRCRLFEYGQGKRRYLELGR
Outline: (§1)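 HEK293T lysate in Tris/CHAPS/IGEPAL buffer with protease inhibitors (495 µg per sample) was given fragment at 200 µM or vehicle for 3 h, in triplicate. It then received Biotin-Ahx-Ub-VS at 0.5 µM final for 1 h. Labelled DUBs were NeutrAvidin-enriched, digested with LysC and trypsin, and run by diaPASEF LC-MS/MS. Values are average log2 fragment/vehicle ratios by unpaired t-test on global-median-normalised Spectronaut quantities of proteins with ≥2 unique peptides.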

USP46 = USP46 (UniProt P62068)
Outline: as §1

USP47 = molecular target: T2, USP47 (UniProt Q96K76)
T2 sequence (whole entry): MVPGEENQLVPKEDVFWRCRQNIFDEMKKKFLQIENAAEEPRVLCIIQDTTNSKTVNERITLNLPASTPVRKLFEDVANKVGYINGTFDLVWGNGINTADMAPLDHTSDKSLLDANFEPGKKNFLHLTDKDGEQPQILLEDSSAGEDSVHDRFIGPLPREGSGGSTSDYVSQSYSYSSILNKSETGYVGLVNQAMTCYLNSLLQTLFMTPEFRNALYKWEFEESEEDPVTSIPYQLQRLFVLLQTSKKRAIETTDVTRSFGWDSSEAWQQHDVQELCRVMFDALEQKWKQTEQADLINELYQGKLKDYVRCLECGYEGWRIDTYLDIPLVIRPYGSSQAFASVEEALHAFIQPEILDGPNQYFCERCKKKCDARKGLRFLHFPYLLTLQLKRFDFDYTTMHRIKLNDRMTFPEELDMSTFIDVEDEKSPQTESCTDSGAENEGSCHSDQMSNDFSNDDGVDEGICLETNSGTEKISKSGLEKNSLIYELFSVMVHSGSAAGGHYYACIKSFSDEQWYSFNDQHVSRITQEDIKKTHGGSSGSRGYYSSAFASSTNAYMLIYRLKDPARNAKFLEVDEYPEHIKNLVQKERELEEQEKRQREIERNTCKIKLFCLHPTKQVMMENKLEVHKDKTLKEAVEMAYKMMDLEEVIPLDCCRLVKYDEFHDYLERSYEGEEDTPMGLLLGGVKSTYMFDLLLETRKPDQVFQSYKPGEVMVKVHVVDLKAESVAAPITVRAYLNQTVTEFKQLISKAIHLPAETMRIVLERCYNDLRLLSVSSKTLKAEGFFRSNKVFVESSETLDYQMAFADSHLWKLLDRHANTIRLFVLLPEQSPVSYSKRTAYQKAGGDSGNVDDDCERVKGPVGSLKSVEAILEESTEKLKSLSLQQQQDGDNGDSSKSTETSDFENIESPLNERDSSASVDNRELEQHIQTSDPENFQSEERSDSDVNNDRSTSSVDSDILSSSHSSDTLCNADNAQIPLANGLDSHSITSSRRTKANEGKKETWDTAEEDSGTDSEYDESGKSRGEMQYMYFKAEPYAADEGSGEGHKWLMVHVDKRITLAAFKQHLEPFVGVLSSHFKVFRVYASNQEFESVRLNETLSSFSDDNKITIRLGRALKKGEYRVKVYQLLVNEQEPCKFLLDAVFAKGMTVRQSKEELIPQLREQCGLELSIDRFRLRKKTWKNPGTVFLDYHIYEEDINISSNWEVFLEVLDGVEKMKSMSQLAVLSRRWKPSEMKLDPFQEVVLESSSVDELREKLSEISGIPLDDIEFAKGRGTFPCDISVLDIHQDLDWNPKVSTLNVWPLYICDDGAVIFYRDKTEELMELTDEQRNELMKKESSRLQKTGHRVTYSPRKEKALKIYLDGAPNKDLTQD
Outline: as §1

USP48 = molecular target: T3, USP48 (UniProt Q86UV5)
T3 sequence (whole entry): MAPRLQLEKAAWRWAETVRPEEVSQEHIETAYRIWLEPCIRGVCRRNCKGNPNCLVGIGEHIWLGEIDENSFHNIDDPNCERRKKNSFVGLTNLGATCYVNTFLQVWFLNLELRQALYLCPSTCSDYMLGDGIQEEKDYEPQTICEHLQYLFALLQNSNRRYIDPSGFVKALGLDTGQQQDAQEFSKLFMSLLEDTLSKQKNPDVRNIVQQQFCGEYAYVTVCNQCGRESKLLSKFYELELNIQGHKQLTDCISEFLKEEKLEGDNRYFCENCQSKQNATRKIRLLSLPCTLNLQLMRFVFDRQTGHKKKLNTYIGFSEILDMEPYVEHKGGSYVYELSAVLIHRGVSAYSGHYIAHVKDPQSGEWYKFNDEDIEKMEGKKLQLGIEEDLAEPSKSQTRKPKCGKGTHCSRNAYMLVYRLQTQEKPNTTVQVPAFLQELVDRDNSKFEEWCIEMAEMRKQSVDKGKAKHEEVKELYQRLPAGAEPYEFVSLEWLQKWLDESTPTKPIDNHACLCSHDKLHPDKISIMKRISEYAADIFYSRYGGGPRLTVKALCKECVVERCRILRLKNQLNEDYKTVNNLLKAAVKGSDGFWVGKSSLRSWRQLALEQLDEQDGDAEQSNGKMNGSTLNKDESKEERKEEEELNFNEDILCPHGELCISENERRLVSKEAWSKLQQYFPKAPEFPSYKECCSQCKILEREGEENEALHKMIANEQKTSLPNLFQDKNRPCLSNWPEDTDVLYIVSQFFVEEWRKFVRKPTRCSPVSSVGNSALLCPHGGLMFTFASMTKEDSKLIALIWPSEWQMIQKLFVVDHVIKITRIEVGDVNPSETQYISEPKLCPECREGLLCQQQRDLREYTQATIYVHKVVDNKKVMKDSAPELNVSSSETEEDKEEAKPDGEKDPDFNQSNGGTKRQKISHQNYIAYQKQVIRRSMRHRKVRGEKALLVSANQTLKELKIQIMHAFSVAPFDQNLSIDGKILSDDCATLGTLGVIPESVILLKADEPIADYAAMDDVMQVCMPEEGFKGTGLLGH
Outline: as §1

USP5 = molecular target: T4, USP5 (UniProt P45974)
T4 sequence (whole entry): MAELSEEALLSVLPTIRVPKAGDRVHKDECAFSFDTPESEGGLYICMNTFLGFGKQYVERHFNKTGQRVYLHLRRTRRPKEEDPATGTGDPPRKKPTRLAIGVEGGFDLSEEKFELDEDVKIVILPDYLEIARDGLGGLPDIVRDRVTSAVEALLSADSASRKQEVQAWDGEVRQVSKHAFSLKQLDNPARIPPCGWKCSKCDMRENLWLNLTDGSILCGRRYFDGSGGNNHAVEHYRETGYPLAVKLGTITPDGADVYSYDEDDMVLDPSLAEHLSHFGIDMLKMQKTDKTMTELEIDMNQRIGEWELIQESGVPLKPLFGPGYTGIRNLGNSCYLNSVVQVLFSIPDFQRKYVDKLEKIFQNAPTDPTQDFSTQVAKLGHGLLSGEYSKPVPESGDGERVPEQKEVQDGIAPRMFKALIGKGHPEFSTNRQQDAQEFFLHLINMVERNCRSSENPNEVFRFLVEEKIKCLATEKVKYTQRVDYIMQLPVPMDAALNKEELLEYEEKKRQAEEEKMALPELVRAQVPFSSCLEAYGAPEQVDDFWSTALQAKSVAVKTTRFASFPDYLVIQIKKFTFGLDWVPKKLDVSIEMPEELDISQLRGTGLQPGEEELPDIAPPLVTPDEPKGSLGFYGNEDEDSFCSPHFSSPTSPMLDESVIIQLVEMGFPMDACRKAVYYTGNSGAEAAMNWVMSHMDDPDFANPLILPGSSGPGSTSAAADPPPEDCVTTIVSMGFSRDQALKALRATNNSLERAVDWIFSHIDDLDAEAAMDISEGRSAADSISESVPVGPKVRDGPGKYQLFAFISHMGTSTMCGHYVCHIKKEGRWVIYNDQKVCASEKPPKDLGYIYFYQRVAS
Outline: as §1

USP54 = USP54 (UniProt Q70EL1)
Outline: as §1

USP7 = USP7 (UniProt Q93009)
Outline: as §1

USP8 = molecular target: T5, USP8 (UniProt P40818)
T5 sequence (whole entry): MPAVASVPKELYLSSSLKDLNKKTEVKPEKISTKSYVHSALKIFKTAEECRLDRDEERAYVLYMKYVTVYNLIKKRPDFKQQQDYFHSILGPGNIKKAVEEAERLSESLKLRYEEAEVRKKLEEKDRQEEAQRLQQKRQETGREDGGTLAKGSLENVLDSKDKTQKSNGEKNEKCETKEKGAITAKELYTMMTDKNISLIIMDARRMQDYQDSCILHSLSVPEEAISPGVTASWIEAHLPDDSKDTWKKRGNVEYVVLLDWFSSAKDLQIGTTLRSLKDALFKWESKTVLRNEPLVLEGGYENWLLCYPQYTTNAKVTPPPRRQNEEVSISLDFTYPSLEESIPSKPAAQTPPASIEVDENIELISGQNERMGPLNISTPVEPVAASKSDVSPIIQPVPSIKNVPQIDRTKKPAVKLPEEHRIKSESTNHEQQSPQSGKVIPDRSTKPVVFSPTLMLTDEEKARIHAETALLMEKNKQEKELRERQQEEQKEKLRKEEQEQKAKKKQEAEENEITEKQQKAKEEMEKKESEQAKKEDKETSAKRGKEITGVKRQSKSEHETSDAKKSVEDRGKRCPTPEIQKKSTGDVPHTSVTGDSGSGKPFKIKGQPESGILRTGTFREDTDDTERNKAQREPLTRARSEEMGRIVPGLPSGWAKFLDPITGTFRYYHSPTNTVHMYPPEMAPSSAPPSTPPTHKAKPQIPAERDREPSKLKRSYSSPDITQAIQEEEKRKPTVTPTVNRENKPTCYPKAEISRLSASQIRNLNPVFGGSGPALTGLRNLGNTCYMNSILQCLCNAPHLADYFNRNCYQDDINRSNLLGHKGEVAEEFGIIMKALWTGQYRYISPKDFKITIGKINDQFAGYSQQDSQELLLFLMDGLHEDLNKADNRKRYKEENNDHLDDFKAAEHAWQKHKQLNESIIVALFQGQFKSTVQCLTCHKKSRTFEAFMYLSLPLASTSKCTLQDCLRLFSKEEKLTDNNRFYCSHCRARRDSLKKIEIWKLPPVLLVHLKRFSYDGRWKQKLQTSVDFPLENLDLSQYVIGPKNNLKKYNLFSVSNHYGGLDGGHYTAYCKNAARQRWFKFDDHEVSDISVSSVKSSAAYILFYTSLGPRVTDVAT
Outline: as §1

USP9X = USP9X (UniProt Q93008)
Outline: as §1

UniProt O00487 = molecular target: UniProt O00487
Outline: as §1

Measured: log2 ratio of Biotin-Ahx-Ub-VS probe labelling

Chain of USP7 (Q93009 whole entry, looked up): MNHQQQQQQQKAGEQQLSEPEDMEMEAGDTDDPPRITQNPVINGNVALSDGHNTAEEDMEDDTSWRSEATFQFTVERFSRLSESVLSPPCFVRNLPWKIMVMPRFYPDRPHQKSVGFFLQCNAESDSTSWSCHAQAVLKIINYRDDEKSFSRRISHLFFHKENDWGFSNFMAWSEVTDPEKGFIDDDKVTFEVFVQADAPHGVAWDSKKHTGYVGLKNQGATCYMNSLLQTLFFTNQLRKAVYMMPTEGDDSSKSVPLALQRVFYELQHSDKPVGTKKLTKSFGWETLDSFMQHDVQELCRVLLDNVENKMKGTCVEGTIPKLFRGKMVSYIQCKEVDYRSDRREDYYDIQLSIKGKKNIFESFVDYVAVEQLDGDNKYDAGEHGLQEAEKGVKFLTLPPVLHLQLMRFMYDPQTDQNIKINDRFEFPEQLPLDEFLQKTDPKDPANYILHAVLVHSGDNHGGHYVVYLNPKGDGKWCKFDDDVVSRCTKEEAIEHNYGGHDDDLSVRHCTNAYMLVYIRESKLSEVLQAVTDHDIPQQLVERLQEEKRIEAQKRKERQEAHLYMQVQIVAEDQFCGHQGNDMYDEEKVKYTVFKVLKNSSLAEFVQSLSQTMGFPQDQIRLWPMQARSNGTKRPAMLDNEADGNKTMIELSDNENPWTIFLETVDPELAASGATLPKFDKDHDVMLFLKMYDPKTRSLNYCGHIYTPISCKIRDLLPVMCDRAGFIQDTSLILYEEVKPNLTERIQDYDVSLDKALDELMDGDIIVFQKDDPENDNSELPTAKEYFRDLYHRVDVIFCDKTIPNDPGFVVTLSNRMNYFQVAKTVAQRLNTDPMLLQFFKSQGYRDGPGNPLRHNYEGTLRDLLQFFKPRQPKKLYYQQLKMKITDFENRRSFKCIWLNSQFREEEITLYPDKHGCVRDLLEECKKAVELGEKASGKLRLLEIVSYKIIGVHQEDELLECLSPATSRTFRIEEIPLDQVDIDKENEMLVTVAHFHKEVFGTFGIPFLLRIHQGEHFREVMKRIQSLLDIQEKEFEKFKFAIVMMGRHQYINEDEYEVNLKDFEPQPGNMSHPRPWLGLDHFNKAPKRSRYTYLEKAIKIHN
Chain of USP46 (P62068 whole entry): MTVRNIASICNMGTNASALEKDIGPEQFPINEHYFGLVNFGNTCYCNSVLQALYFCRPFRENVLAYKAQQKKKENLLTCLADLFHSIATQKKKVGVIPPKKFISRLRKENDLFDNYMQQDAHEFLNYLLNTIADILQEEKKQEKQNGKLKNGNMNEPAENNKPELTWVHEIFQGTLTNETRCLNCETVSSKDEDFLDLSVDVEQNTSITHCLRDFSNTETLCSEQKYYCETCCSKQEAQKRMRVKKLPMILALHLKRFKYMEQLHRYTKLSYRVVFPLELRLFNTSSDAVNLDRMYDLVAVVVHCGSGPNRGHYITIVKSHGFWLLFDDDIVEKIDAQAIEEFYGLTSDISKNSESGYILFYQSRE
Chain of USP54 (Q70EL1 whole entry): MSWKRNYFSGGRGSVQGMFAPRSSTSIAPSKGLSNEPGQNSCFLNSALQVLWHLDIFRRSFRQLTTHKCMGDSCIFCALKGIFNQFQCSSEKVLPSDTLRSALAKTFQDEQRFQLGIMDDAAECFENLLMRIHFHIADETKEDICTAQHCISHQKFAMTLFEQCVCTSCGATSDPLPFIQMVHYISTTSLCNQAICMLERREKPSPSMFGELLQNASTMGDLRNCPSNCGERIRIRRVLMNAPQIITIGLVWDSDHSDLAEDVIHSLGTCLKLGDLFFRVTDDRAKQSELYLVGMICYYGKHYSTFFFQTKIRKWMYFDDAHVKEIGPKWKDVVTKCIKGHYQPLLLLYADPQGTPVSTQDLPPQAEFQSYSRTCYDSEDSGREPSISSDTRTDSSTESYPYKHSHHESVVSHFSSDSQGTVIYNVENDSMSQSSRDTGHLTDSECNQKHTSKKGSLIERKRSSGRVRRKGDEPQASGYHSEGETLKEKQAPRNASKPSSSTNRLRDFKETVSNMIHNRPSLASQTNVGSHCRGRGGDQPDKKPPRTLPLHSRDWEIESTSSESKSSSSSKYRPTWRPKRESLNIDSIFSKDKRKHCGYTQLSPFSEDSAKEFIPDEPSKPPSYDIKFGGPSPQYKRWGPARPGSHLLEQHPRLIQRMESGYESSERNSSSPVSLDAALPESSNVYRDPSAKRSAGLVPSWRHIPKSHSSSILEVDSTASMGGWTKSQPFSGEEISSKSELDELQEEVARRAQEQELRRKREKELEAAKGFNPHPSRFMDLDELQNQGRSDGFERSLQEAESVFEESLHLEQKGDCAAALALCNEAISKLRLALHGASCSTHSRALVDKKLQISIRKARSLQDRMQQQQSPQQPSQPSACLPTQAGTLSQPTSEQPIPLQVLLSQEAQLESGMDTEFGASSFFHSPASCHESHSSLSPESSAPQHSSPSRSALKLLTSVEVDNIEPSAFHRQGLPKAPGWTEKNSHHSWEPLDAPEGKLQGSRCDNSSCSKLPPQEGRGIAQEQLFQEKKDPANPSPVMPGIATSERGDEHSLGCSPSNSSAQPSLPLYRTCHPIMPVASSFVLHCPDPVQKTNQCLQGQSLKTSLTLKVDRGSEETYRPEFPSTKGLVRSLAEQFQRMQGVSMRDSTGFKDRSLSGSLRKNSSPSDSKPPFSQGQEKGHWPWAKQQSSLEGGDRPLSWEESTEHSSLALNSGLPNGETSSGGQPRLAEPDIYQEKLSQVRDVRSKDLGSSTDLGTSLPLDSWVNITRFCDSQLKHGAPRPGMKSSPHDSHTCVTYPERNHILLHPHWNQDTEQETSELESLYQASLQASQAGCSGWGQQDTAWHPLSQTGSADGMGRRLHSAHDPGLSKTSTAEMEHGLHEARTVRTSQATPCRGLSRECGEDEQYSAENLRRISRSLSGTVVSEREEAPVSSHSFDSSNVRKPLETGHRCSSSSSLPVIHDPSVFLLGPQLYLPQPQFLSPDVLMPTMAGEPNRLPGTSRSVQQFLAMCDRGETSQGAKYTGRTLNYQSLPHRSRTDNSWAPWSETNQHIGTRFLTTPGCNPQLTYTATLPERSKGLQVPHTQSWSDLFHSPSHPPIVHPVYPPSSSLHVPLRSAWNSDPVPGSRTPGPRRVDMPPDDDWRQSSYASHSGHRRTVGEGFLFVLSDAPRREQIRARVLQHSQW
Chain of UniProt O00487 (O00487 whole entry): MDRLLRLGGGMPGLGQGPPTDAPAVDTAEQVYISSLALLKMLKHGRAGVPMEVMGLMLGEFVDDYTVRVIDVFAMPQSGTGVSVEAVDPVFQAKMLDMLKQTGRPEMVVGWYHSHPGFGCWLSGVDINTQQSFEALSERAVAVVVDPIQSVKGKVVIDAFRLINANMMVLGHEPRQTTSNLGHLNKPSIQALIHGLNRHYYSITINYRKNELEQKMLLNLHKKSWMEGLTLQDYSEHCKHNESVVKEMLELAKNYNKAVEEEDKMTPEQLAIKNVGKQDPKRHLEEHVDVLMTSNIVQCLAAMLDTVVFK

O=C(CCl)N1CCN(c2nc3ccccc3o2)CC1
inactive: USP42 0.952 | USP46 -0.372 | USP47 -0.362 | USP48 -0.829 | USP5 -0.993 | USP54 -0.173 | USP8 -0.223 | USP9X -0.248 | UniProt O00487 -0.0834
active: USP7 -1.99
